Screening results (PubChem BioAssay)
IDH1 R132H inh – human IDH1 R132H inhibition. O75874. IDH1-R132H enzyme, NADPH consumption, diaphorase/resazurin fluorescence. Potency, µM (highest dose often 76.6 µM), usual class: inhibitors. actives 0.093% (n = 390,000). AID 602179; note: nearly all actives have a fitted effect of over 65% in size
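IDH1-R132H (0.5 ug/mL) preincubated 30 min with compound, then NADPH (0.016 mM) and alpha-KG (2 mM) added; 80 min at RT, pH 7.5. Remaining NADPH coupled via diaphorase/resazurin to fluorescence (540/590 nm); concentration-response curves normalized to no-enzyme control.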
S-ASM inh – human S-ASM enzyme inhibition. placental ASM, HMU-PC fluorogenic substrate, 60 min. Potency, µM (series often up to 57.5 µM), hits mostly inhibitors. AID 504937. actives 0.006% (n = 340,000). P17405
Target sequence (P17405 47-631 limits assumed): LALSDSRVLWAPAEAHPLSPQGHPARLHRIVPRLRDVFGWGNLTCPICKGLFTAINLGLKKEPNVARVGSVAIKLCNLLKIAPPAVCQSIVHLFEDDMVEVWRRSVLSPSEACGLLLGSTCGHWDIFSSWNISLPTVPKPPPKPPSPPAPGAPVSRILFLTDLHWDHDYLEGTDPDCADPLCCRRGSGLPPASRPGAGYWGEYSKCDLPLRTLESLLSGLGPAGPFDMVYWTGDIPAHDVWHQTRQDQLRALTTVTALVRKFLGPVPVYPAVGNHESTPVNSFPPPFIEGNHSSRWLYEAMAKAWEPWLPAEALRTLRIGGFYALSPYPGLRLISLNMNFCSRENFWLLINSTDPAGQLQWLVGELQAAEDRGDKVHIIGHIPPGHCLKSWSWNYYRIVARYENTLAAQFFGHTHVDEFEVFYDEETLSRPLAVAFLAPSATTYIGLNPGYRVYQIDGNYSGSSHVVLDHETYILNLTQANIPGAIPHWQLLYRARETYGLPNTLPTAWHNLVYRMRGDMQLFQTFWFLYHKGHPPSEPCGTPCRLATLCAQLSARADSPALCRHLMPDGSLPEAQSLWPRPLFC
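Steps: dispense placental human ASM, pin compound, wait 10 min at room temperature, add HMU-PC0 substrate at 9 uM final, incubate 60 min at 37 °C, add stop solution raising pH to 10, read fluorescence.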
ClpP mod – qHTS Assay for Activators of ClpP. ATP-dependent Clp protease proteolytic subunit (Bacillus subtilis (strain 168)), P80244. purified B. subtilis ClpP, FRET peptide cleavage, 20 min. Potency, µM (highest dose often 57.5 µM). actives 1.9% (n = 340,000). AID 651965, 2013; active = well fitted falling curve with a large enough effect; inconclusive = small, poorly fitted or top-dose-only effect; inactive = no such curve, though single readings can be large or run the other way; note: the source files actives as falling curves though it sought activators and does not explain the sign; nearly all actives have a fitted effect of over 65% in size
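ClpP 10 microg/mL final, pH 8 Tris/KCl buffer with BSA, glycerol, Tween-20; compound pinned in; FRET-FV substrate; RT 20 min; Ex320/Em430; ΔFRET vs ADEP 5.8 microM, DMSO, no enzyme.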
Mito fusion act – inhibitors of mitochondrial division or activators of mitochondrial fusion; S. cerevisiae fusion-defective mutant growth rescue, CellTiterGlo 48 h; Potency, µM (top dose mostly 46.1 µM), usual class: activators; actives 0.23% (n = 320,000); note: nearly all actives have a fitted effect of over 45% in size
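Luminescent cell viability in 1536-well qHTS format served as the measure of rescued growth in ts fusion-mutant S. cerevisiae cultured on non-fermentable YPEG for 48 hours at 37C.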
LDHA inh – inhibitors of human lactate dehydrogenase A | P00338 | purified LDHA, NADH/diaphorase-resazurin fluorescence; stronger effect = lower value | activity change, % (values are at about 110 or 230 µM) | actives 0.15% (n = 480,000); in the data active = activity change below about -30%; inconclusive = mostly about -25% to -30%
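LDH5 2 nM; NADH 0.06 mM, pyruvate 0.2 mM; 200 mM Tris pH 7.4, EDTA, Tween-20; 5 min RT. Detection: diaphorase 0.133 mg/mL + resazurin 37 µM, fluorescence ex540/em590 at 0 and 20 min; normalized to enzyme-free and DMSO wells.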
RGS4 inh – human RGS4 inhibition; P49798; Transcreener GDP fluorescence polarization, RGS4-accelerated GTP hydrolysis; Potency, µM (top dose mostly 114 µM), usual class: inhibitors; actives 0.039% (n = 390,000); AID 504845; note: nearly all actives have a fitted effect of over 75% in size
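MLSMR compounds (23 nl, pin-transferred) preincubated 10 min at room temperature with a 500nM (2x) first reagent, then RGS4 at 900nM (2x) plus Transcreener GDP mix added; fluorescence polarization (620/688 nm) read before and after 90 min at 30 °C.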
Hits are given with their value; n = inactive; u = inconclusive; x = no result given; [ ] = another dose, or the depositor's remark. Shown is part of a subset that was picked to be rich in hits. Unless noted, calls come from the whole dose curve; as a rule, active = well fitted curve in the direction sought with a large enough effect; inconclusive = small, poorly fitted or top-dose-only effect, or another doubt; inactive = no such curve, though single readings can be large; an effect the other way counts as inactive or inconclusive.

SMILES	IDH1 R132H inh	S-ASM inh	ClpP mod	Mito fusion act	LDHA inh	RGS4 inh
COc1ccc(COCC(O)CN2CCc3ccccc3C2)cc1OC (stereo not given)	n	n	28.2µM	n	n	n
Cc1ccc(-c2ocnc2C(=O)NCCC(C)C)s1	x	x	x	x	n	x
CCOC(=O)c1nn(-c2ccc(Cl)cc2)c2nc(CC)c(C#N)c(=O)n12	n	n	n	n	n	n
CCN1C(=O)C(CC(=O)Nc2ccc(OC)cc2)N(CCc2ccc(F)cc2)C1=S (stereo not given)	n	n	11µM	n	n	n
CCOC(=O)c1ccc(N2CCN(c3cc(Cl)ccc3C)CC2)c(NC(=O)Nc2cccc(OC)c2)c1	n	x	n	x	n	n
CCN1CCN(C(=O)Cn2c(-c3cccs3)cc3ccccc32)CC1	n	x	32µM	x	n	n
O=C(c1ccc(CS(=O)Cc2ccccc2Cl)o1)N1CCN(c2cccc(Cl)c2)CC1 (stereo not given)	n	n	n	35µM	n	n
O=C(Oc1ccc(Cl)c2cccnc12)N1CCOCC1	n	n	32µM	n	n	n
CC(=O)Nc1sc2c(c1-c1ncco1)CCNC2	x	x	x	x	n	x
Cc1c(C(=O)NCC2CCCO2)oc2ccc3c(c12)C(=O)CC(C)(C)O3 (stereo not given)	n	n	25.1µM	n	n	n
O=C(CN1CCN(S(=O)(=O)c2ccc(F)cc2)CC1)Nc1cccc(C(F)(F)F)c1	n	n	28µM	n	n	n
CCCCNc1nc2c(S(=O)(=O)c3ccc(C)c(C)c3)nnn2c2ccsc12	n	x	28µM	x	n	n
Cc1cccc(Nc2nc(NCc3ccco3)c3ccccc3n2)c1	n	n	20µM	n	n	n
Cc1ccc(C(=O)NCCn2c(N)c(C#N)c3nc4ccccc4nc32)cc1	n	n	22µM	n	n	n
Cc1ccc(C(=O)NCCc2c[nH]c3ccc(C)cc23)cc1	x	x	x	x	n	x
O=C(NC1CCCCCC1)c1c(O)c2ccccc2[nH]c1=O	n	n	n	n	n	n
O=C(CNC(=O)c1ccco1)Nc1cc(Cl)ccc1N1CCOCC1	n	n	28.2µM	n	n	n[11.4 µM]
COc1cc(CN(C)CCc2ccccn2)cc(OC)c1OC	n	n	n	n	-31	n
CCCc1cc(=O)[nH]c(SCC(=O)c2cc(C)n(C)c2C)n1	n	n	n	n	n	n
CCOc1ccc(-c2cc(C(=O)N3CCN(c4ncccn4)CC3)c3ccccc3n2)cc1	x	x	x	x	n	x
COC(=O)c1ccc(NC(=O)CC2C(=O)N(c3ccccc3)C(=O)N2Cc2ccco2)cc1 (stereo not given)	n	x	n	x	n	n
CCn1c2c(c3cc(Br)ccc31)CCC/C2=N\O	n	n	n	n	n	n
COc1ccc(S(=O)(=O)N2CCC(N3CCN(c4ccccc4OC)CC3)CC2)cc1	n	n	x	n	-32	n
COc1ccc(NS(=O)(=O)c2cccc(NC(=O)Cc3n[nH]c(=O)c4ccccc34)c2)cc1	x	x	x	x	n	x
Cc1ccc(CN(CC(O)COc2cccc3[nH]cc(C)c23)C(C)(C)C)cc1 (stereo not given)	n	n	n	5.6µM	n	n
SMILES	IDH1 R132H inh	S-ASM inh	ClpP mod	Mito fusion act	LDHA inh	RGS4 inh
CC(=O)NC(NC(C)=O)c1ccccn1	x	x	x	x	n	x
COCCN1CCN(C(=O)c2cc(COc3ccc(F)cc3F)on2)CC1	n	n	n	n	-56	n
COc1cc2c(cc1NC(=O)CSc1nc3cc(Cl)ccc3s1)oc1ccccc12	n	x	5.6µM	n	n	n
COc1ccc(-c2nsc(C(=O)N(c3ccc(F)cc3)C(C(=O)NC3CCCC3)c3ccc(OC)cc3)c2N)cc1 (stereo not given)	n	n	16µM	n	n	n
CCOC(=O)c1c(CN2CCOCC2)oc2ccc(OC)cc12	n	n	n	n	n	n
CCOC(=O)C1CCCN(CC(=O)Nc2c(C(=O)OC)[nH]c3ccc(C)cc23)C1 (stereo not given)	n	n	32µM	n	n	n
Cc1ccc(-n2ncc3c(NC(C)c4ccccc4)ncnc32)cc1 (stereo not given)	n	x	n	x	n	n
CC(=O)Nc1ccc(-c2cc(C(=O)O)c3ccccc3n2)cc1	n	n	n	n	n	n[11.4 µM]
CC(C)OCCCNC(=S)N1CCC(C(=O)c2ccc(Cl)cc2)CC1	n	n	n	n	n	u
Cc1nsc(N)c1C(=O)OCc1csc(-c2ccccc2)n1	x	x	x	x	n	x
COc1ccc(-c2nc(-c3cccs3)c(-c3cccs3)[nH]2)cc1OC	n	n	35µM	n	n	n
Cc1ccc(OCC(=O)Nc2ccc3oc(-c4ccccc4)nc3c2)c(-n2cnnc2)c1	x	x	x	x	n	x
Cc1ccc(-c2nnn(C(C)C(=O)N3c4ccccc4CCc4ccccc43)n2)cc1 (stereo not given)	n	n	n	14.1µM	n	n
O=C(CC1(c2ccc(Cl)cc2)C2CC3CC(C2)CC1C3)NCCO (stereo not given)	n	n	12.6µM	n	n	n
Cc1ccc(S(=O)(=O)c2nnn3c2nc(NCc2ccc(F)cc2)c2sccc23)cc1C	n	x	28µM	x	n	u
CCCC(=O)Nc1ccc2c(c1)C(=O)N(CCC(=O)O)C2=O	n	n	28µM	n	n	n
COc1ccc(C(=O)Nn2cnc3scc(-c4cccs4)c3c2=O)c(O)c1	n	n	32µM	n	n	n[11.4 µM]
O=C(c1ccccc1)N1N=C(c2ccccc2)CC1c1ccccc1[N+](=O)[O-] (stereo not given)	n	n	25µM	n	n	n
COC(=O)c1ccc(NC(=O)CSc2nccn2Cc2ccccc2)cc1	x	x	x	x	n	x
CC1CCN(C(=O)COc2ccc(S(=O)(=O)N3CCCC3)cc2)CC1	n	n	x	n	n	n
COc1ccc(-c2cc(-c3ccccc3)c(C#N)c(SCC(=O)O)n2)cc1	n	n	x	x	n	u
CC(Oc1ccccc1Cl)C(=O)N1CCC(c2nc3ccccc3o2)CC1 (stereo not given)	x	x	x	x	n	x
CCOC(=O)c1cc2c(n(-c3ccccc3)c1=O)CC(C)(C)CC2=O	n	n	12.6µM	n	n	n
CCN1CCCC1CNC(=O)c1ccc2c(=O)n(CCOC)c(=O)[nH]c2c1 (stereo not given)	n	n	32µM	n	n	n
Cc1cc(C(=O)OCC(=O)c2cccc3ccccc23)c2ccccc2n1	x	x	x	x	-35	x
SMILES	IDH1 R132H inh	S-ASM inh	ClpP mod	Mito fusion act	LDHA inh	RGS4 inh
Cc1nn(CCC(=O)Nc2cccc(C(F)(F)F)c2)c(C)c1S(=O)(=O)N1CCC(C)CC1	x	x	x	x	n	x
Cn1c(N2CCCCC2)nc2c1c(=O)n(Cc1ccccc1)c(=O)n2C	x	x	x	x	n	x
CCc1nn(-c2ccccc2)c2c1CN(C(=O)NC)C(c1ccccc1)c1cccn1-2 (stereo not given)	x	x	x	x	n	x
COc1ccc(OC)c(C(=O)CSc2nc3ncccc3[nH]2)c1	n	n	31.6µM	n	n	n[11.4 µM]
CC(=O)N1CCC2(CC1)CC(=O)c1cc(OCC(=O)NCc3ccc(C)cc3)ccc1O2	n	n	28µM	n	n	n
Cc1ccccc1OCC(=O)NCC(c1ccccc1Cl)N1CCCCC1 (stereo not given)	x	x	x	x	n	x
